Rows were chosen to be rich in hits. Some 3.6% of all compounds tested hit in one or more screens of this group.
Pf apPOL inh: Pf-apPOL DNA polymerase inhibition | Recombinant Pf-apPOL, molecular beacon fluorescence, 1.5 h | inhibition, % at 10 µM | 210,000 tested, 0.25% active
mHTT CaM bind: inhibitors of human mutant huntingtin-calmodulin interaction | P42858 | AlphaScreen His-mHTT/GST-CaM binding, luminescence | inhibition, % at 15 µM | 190,000 tested, 3.6% active
A number is an active result; – = inactive; · = no result given; + = active, no number. Cut-off read from the data, not from the text of the source: active = inhibition above about 50%; inactive = the rest.

SMILES	Pf apPOL inh	mHTT CaM bind
CCC(=O)N(C)CC(=O)N1N=C(c2ccc(C)c(C)c2)CC1c1ccc(C)cc1 (stereo not given)	–	–
CCN(CC)CC1CCc2c(c3ccccc3n2C)C1=O (stereo not given)	–	–
N#Cc1c(SCC(=O)c2ccc(Cl)s2)sc2c(O)cc(=O)[nH]c12	·	63
O=C(Nc1cccc(C(F)(F)F)c1)N1CC2CCCN2c2ccccc21 (stereo not given)	–	81
C=C1CCN([C@@H](CC(C)C)C(=O)Nc2nc3ccc(Cl)cc3s2)S(=O)(=O)c2ccccc21	–	94.2
COc1ccc(C(=O)C=Cc2ccc(OC)c(OC)c2)c(O)c1	–	50.1
O=C(Cc1cccs1)OCc1cc(-c2ccc(F)cc2F)on1	–	–
CC(CNC(=O)c1cc2n(n1)CCCN(Cc1ccccc1)C2=O)c1ccccc1 (stereo not given)	–	–
O=C(Nc1ccc(Oc2ccccc2)cc1)c1cccc([N+](=O)[O-])c1C(=O)O	–	–
CC(=O)Nc1ccc(S(=O)(=O)Nc2ccc(Oc3ccccc3)cc2)cc1	–	87
Cc1ccccc1Cn1ccnc1C(=O)N1CCNC(=O)C1	–	–
COc1ccc(C2CC(c3cc(F)ccc3O)=NN2)c(OC)c1 (stereo not given)	–	56
CC(C)c1nc2c(c(=O)n1CC(=O)Nc1cccc(F)c1)CCN(Cc1ccccc1)C2	–	83.8
COc1cccc(C(=O)c2oc3ccc(NC(=O)c4ccncc4)cc3c2C)c1	–	–
COc1ccc(Cc2cnc(NC(=O)c3ccc(N4CCOCC4)c([N+](=O)[O-])c3)s2)cc1	–	–
O=C1C(=Cc2ccncc2)Oc2c1ccc(O)c2CN1CCCCC1	–	–
COc1cccc(CN2COc3ccc4c(c3C2)OC(=Cc2cc(OC)c(OC)c(OC)c2)C4=O)c1	–	–
Cc1cc(C(=O)Nc2ccccc2)c(C)o1	–	–
Cc1cc(C)c(S(=O)(=O)N=C2C=CC(=O)c3ccccc32)c(C)c1	–	66.0
CSc1cccc(NC(=O)N2CCC(N3CCN(Cc4ccc(F)cc4)C3=O)CC2)c1	–	–
N#Cc1c(C#N)c(N)n(N)c1N	·	100
O=C(COc1ccc(Br)cc1Cl)NCc1ccccn1	–	–
Cn1cccc1/C=N/Nc1ccc(F)cc1	·	+
COc1ccc(CN2COc3ccc4c(=O)c(-c5ccccc5)c(C)oc4c3C2)cc1	–	–
COCC(=O)N1CCc2cn(CC(C)C)c3cccc(c23)C1	–	76
SMILES	Pf apPOL inh	mHTT CaM bind
NC(=S)N/N=C/c1cc(Cl)cc(Cl)c1O	·	+
Cc1cc(C)c2sc(N(CCN(C)C)C(=O)c3ccccc3[N+](=O)[O-])nc2c1	–	84
COc1cccc2c1OC1(CCC(C)CC1)N1N=C(c3ccco3)CC21 (stereo not given)	–	–
COc1ccc(C2CC(c3cccc(Br)c3)Nc3ncnn32)cc1 (stereo not given)	–	–
C=C(C)COc1ccc2c(=O)c(Oc3ccccc3OCC)c(C)oc2c1	–	–
O=C(Nc1nc(CC(=O)N2CCN(c3ccccc3F)CC2)cs1)c1ccc(=O)[nH]c1	–	–
CCCc1nc(N2CCN(C(=O)COC)CC2)c2c3c(sc2n1)CC(C)CC3 (stereo not given)	–	–
CCOc1ccc(C(=O)Nc2ccc(N(CC)CC)cc2)cc1[N+](=O)[O-]	–	–
COc1ccc(OCCCN2CCN(c3ccccc3OC)CC2)cc1	–	–
CN(C)c1ccc(-c2ccc3oc(C4CCCN4C(=O)C4CC4)nc3c2)cc1 (stereo not given)	–	89.1
CC(C)Oc1ccc(C(=O)Nc2c3c(nn2C(C)(C)C)CS(=O)C3)cc1 (stereo not given)	–	–
CN1CCN(C2C3CC4CC(C3)CC2C4)CC1 (stereo not given)	–	–
CSc1cccc(NC(=O)N2CC3CCCN3c3ccccc32)c1 (stereo not given)	–	81
O=C(Nc1ccc(F)cc1)N1CCC2(CC1)Nc1cc(F)ccc1-n1cccc12	–	–
Cc1ccc2cc3cc(C(=O)NC4CC4)sc3nc2c1	–	–
CCOc1ccc(C(O)=C2C(=O)C(=O)N(Cc3ccco3)C2c2ccc([N+](=O)[O-])cc2)cc1 (stereo not given)	–	–
COc1ccc(C2Oc3ccccc3C3=C2C(c2ccc(C)cc2)n2ncnc2N3)cc1 (stereo not given)	–	–
CC(=O)Nc1cccc(N2CC(C(=O)NCc3ccc(Cl)cc3)CC2=O)c1 (stereo not given)	–	–
Cc1cc(-c2nnc(NC(=O)C3CCCN(S(=O)(=O)c4cccs4)C3)o2)nn1C (stereo not given)	–	51
Cc1cc2c(c(C)c1Br)C(c1ccc3c(c1)OCO3)CC(=O)O2 (stereo not given)	–	–
CNC(=O)c1cc(NC(=O)C2CCC2)cc2nc(C)ccc12	–	–
CS(=O)(=O)N1CCN(c2ccc([N+](=O)[O-])c(N3CCCCC3)c2)CC1	–	–
